From PubChem BioAssay
Active and inactive are the calls of the source.

How the values were obtained:
[1] = binders of probe aFSTL3 on microarray, primary screen, stem cell growth factor project, biochemical, small-molecule microarray, fluorescence 635/667 (AID 1064); settings: higher = more signal;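 further: measures binding of the biotinylated anti-FSTL3 antibody to printed compounds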
[2] = binders from COS7 lysate, DM2A8 probe, primary screen, torsin A project, cell lysate, small-molecule microarray, fluorescence 635/667 (AID 1065); settings: higher = more signal, COS7 lysate expressing mutant human TOR1A
[3] = binders of probe aFGF2 on microarray, primary screen, stem cell growth factor project, biochemical, small-molecule microarray, fluorescence 635/667 (AID 1067); settings: higher = more signal;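 further: measures binding of biotinylated aFGF2 protein to printed compounds on slides; z-score merges feature fluorescence and signal-to-noise across triplicate slides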
[4] = binders of probe aFGF10 on microarray, primary screen, stem cell growth factor project, biochemical, small-molecule microarray, fluorescence 635/667 (AID 1071); settings: higher = more signal;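 further: score merges 667 nm spot intensity and signal to noise from triplicate slides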
[5] = target: Neurogenic locus notch homolog protein 2 (Homo sapiens) (UniProt Q04721); test: Notch2 binders on small-molecule microarrays, primary screen, biochemical, small-molecule microarray, 635 nm fluorescence, stem cell growth factors (AID 1073); settings: Notch2 binding, higher = more signal
[6] = target: Pro-neuregulin-1, membrane-bound isoform (Homo sapiens) (UniProt Q02297); test: NRG1 binders on small-molecule microarrays, primary screen, psychiatric disease protein project, biochemical, small-molecule microarray, fluorescence 635/667 (AID 1075); settings: NRG1 binding, 635 nm fluorescence, higher = more signal;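 further: score combines 667 nm spot fluorescence with signal to noise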
[7] = system: Neuregulin-1 EGF-like domain; test: binders of neuregulin-1 EGF-like domain, primary screen, biochemical, small-molecule microarray, 635 nm fluorescence (AID 1081); settings: small-molecule microarray binding, higher = more signal;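 further: binding of the protein to compounds printed on small-molecule microarray slides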
[8] = FRG1 promoter luciferase signal modulators, primary screen, FRG1 inhibition for FSHD, cell-based, C2C12 myotubes, firefly/Renilla luciferase, luminescence (AID 1084); settings: higher = more signal, called active from +8 up or from −8 down
[9] = binders of probe aFST on microarray, primary screen, stem cell growth factor project, biochemical, small-molecule microarray, fluorescence 635/667 (AID 1086); settings: higher = more signal;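 further: score merges 667 nm fluorescence with signal-to-noise of each printed compound spot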
[10] = binders of probe aHhip on microarray, primary screen, stem cell growth factor project, biochemical, small-molecule microarray, fluorescence 635/667 (AID 1087); settings: higher = more signal;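 further: score merges spot fluorescence at 667nm with spot signal to noise ratio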

Chain of Pro-neuregulin-1, membrane-bound isoform (Homo sapiens) (Q02297 whole entry, looked up, the tested form may be a part, canonical isoform): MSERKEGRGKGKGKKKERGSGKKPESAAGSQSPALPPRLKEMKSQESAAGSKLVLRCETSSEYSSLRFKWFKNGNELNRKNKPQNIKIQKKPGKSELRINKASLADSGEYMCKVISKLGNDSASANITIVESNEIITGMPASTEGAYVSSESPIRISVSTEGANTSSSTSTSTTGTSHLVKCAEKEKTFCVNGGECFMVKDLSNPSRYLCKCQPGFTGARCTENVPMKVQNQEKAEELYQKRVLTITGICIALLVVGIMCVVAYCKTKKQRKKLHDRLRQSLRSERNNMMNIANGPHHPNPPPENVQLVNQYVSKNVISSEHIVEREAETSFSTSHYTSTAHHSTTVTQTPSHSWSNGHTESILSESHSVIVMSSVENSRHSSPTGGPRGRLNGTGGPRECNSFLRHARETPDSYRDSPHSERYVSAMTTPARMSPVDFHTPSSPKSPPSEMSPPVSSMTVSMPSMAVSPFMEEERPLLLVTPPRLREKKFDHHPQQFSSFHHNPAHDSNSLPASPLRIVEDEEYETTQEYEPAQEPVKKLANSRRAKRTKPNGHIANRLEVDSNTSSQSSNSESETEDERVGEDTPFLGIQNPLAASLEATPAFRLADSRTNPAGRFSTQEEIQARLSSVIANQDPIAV
Chain of Neurogenic locus notch homolog protein 2 (Homo sapiens) (Q04721 whole entry, looked up, canonical isoform): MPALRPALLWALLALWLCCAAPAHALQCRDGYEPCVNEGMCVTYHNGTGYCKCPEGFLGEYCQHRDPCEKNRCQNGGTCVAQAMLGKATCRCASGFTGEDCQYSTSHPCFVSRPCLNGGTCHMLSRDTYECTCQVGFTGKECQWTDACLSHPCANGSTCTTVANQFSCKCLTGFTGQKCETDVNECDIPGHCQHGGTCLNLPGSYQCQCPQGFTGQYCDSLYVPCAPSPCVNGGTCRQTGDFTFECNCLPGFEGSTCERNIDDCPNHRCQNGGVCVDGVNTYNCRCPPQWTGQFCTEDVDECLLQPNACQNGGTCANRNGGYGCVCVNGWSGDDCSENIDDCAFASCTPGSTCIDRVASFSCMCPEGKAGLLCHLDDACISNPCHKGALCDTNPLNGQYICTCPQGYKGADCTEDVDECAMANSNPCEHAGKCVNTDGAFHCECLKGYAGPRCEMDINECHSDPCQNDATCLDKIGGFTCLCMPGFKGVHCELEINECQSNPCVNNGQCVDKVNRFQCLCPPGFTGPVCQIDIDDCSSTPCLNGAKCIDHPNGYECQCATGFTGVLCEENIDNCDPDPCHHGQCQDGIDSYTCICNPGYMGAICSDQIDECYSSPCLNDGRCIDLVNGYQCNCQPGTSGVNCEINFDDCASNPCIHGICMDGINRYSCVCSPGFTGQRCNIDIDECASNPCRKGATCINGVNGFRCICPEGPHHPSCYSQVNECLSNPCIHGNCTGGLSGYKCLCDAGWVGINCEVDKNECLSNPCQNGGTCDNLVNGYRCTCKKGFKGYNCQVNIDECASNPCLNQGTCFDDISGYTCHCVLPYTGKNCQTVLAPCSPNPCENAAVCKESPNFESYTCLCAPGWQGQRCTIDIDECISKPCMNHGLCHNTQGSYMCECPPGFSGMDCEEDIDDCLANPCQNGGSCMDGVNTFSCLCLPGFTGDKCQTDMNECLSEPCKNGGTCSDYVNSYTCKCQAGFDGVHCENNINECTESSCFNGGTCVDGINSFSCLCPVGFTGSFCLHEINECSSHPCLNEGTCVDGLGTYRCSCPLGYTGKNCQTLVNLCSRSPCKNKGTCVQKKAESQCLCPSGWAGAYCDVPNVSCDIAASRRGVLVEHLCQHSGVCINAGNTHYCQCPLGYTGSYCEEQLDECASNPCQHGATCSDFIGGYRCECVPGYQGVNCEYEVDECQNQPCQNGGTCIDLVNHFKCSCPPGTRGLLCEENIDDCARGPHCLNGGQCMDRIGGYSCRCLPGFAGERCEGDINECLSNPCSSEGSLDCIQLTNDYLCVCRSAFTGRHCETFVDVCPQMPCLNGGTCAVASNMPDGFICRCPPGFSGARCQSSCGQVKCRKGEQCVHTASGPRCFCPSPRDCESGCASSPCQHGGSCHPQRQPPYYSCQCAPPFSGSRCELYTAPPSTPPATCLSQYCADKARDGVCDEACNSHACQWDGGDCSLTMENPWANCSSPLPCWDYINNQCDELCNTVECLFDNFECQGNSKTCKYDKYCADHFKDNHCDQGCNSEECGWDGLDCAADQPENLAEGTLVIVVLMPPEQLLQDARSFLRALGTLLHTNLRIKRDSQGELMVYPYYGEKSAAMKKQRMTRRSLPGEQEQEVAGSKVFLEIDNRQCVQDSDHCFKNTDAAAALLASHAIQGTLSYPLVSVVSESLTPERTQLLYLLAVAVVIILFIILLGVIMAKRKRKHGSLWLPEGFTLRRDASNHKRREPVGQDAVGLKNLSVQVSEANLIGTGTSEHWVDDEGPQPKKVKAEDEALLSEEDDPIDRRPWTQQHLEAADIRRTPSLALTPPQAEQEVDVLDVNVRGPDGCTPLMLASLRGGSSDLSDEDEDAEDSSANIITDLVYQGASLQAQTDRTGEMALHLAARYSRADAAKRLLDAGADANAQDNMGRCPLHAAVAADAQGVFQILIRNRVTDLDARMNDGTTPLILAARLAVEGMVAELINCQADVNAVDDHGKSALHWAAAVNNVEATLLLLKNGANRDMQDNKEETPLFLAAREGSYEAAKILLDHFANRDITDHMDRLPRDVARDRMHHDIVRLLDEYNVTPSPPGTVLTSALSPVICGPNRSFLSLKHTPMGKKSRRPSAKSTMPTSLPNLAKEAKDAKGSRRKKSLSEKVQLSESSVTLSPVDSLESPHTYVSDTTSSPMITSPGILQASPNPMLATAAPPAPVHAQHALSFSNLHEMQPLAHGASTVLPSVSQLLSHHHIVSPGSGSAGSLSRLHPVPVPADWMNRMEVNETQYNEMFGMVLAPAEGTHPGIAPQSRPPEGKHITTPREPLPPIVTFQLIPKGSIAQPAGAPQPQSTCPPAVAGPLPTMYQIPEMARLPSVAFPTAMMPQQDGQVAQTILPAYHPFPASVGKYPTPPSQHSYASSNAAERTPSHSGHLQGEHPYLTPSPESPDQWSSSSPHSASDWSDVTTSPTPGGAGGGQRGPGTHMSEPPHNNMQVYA

SMILES | composite z-score [1] | composite z-score [2] | composite z-score [3] | composite z-score [4] | composite z-score [5] | composite z-score [6] | composite z-score [7] | z-score [8] | composite z-score [9] | composite z-score [10]
[N-]=[N+]=Nc1ccccc1C[C@]1(C(=O)N2CCCCC2)N=C(c2ccc(OCCCO)cc2)O[C@H]1c1ccccc1 | 0.484 | 0.593 | -0.0332 | 1.21 | 1.36 | 0.733 | 1.08 | -3.1 (inactive) | 0.933 | 0.154
C=CCNC(=O)[C@H]1[C@@H]2C(=O)O[C@@H](c3ccccc3)[C@@H](c3ccccc3)N2[C@@H](c2ccc(OCCO)cc2)[C@]12C(=O)N(C(=O)OCCOC)c1ccc(C#CCC(C(=O)OC)C(=O)OC)cc12 | 1.55 | 0.948 | 0.18 | 1.1 | 0.881 | 1.63 | 1.19 | 0.9 (inactive) | 0.725 | 1.58
CC1CC/C=C\[C@H]2OC34C=CCN(C(C)C)C(=O)[C@H]3N(C(C)CO)C(=O)[C@@H]4C2C(=O)O1 (stereo not given in full) | -0.213 | 0.104 | -0.129 | -0.19 | -0.0047 | -0.43 | 0.238 | -0.658 (inactive) | -0.088 | -0.137
COc1cc(Cc2cc3c(c(-c4ccccc4)n2)[Si](C(C)C)(C(C)C)OC3)cc(OC)c1OC | 0.13 | 0.0203 | -0.141 | 0.305 | -0.374 | -0.289 | -0.683 | -0.277 (inactive) | 0.0647 | 0.0274
C[C@]1(C(=O)O)c2ccccc2C(=O)N(Cc2cc(C(F)(F)F)cc(C(F)(F)F)c2)[C@H]1c1ccc(CO)cc1 | -0.0018 | -0.48 | -0.152 | 0.159 | -0.0211 | -0.179 | 0.0653 | 0.192 (inactive) | 0.192 | -0.236
CC1C2C(CCCO)=CC(C3C(=O)N(C)C(=O)C23)N1Cc1cccc(OC(F)(F)F)c1 (stereo not given) | -0.0014 | 0.289 | 0.0653 | 0.647 | 0.929 | 2.04 | 1.37 | 0.0511 (inactive) | 0.155 | 0.289
CC1C2C(CCCO)=CC(C3C(=O)N(C(N)=O)C(=O)C23)N1Cc1cccc(OC(F)(F)F)c1 (stereo not given) | -0.261 | 0.913 | -0.0558 | 0.767 | 0.53 | 1.18 | 1.28 | 1.88 (inactive) | 0.269 | 0.0659
CCOC(=O)C[C@H]1[C@H](OC(=O)c2ccc(-c3ccccc3)cc2)[C@@H](NC(=O)C2CCCCC2)c2cc(OCCCO)ccc2N1C(=O)Cc1ccc(OC)cc1 | -0.114 | 0.279 | -0.0369 | 0.0887 | 0.215 | 0.157 | -0.481 | -0.054 (inactive) | 0.241 | 0.0722
Cc1ccc(S(=O)(=O)N2[C@@H](c3ccccc3)C(C(=O)O)=C[C@H]2C(C)(C)C)cc1 | -0.316 | 1.81 | 0.0103 | 0.611 | 1.45 | 1.37 | 1.23 | -1.84 (inactive) | 0.736 | -0.156
C=C(CCCC)C(=O)CC[C@@H](OC(C)=O)c1ccc(OCCO)cc1 | 0.0324 | 1.11 | -0.0909 | 1.01 | -0.626 | 0.409 | 1.02 | -0.0798 (inactive) | 0.0685 | -0.134
O=C1OC[C@@H](c2ccccc2)n2cc(/C=C/c3ccccc3)cc21 | 0.0087 | -0.382 | -0.178 | -0.162 | -0.924 | 0.895 | 0.132 | -0.144 (inactive) | -0.503 | -0.306
O=C(NCCN1CCOCC1)[C@@H]1c2ccccc2C(=O)N(CC23CC4CC(CC(C4)C2)C3)[C@H]1c1ccc(CO)cc1 | -0.203 | 0.336 | 0.0458 | 0.734 | 1.64 | 1.78 | 1.39 | -2.37 (inactive) | 0.742 | 0.0373
C=C(C(=O)CC[C@@H](OC(=O)c1ccccc1-c1ccccc1C(=O)O)c1ccc(CO)o1)C(C)C | -0.422 | 1.18 | -0.087 | 1.03 | 0.0438 | 0.115 | 0.445 | 0.0639 (inactive) | 0.379 | -0.0645
Cc1ccc(S(=O)(=O)N2[C@@H](c3ccccc3)C(C(=O)O)=CC[C@H]2c2ccc(F)cc2)cc1 | -0.191 | 1.32 | 0.174 | 1.41 | -0.0595 | -0.0826 | 1.33 | -2.75 (inactive) | 0.654 | -0.252
C=CCOC(=O)[C@@H]1[C@H]2C(=O)O[C@H](c3ccccc3)[C@H](c3ccccc3)N2[C@H](c2ccc(OCCOC(=O)[C@@H]3C[C@@H]4C(=O)N[C@@H](CC(C)C)C(=O)N4[C@@H]3c3ccc(O)cc3)cc2)[C@@]12C(=O)Nc1ccc(I)cc12 | -0.479 | 0.17 | -0.0489 | 0.325 | 0.853 | 0.616 | 1.29 | -0.277 (inactive) | 0.4 | 0.383
O=C(N1CCOCC1)[C@]1(CCS(=O)(=O)c2ccccc2)N=C(c2ccc(OCCCO)cc2)O[C@@H]1c1ccccc1 | 0.217 | 2.19 | -0.0667 | 0.479 | 1.22 | 1.94 | 1.3 | -1.49 (inactive) | 1.31 | -0.0994

SMILES | composite z-score [1] | composite z-score [2] | composite z-score [3] | composite z-score [4] | composite z-score [5] | composite z-score [6] | composite z-score [7] | z-score [8] | composite z-score [9] | composite z-score [10]
O=C1O[C@H](c2ccccc2)[C@H](c2ccccc2)N2[C@H]1[C@@H](C(=O)O)[C@]1(C(=O)Nc3ccccc31)[C@H]2c1ccc(OCCO)cc1 | -0.442 | -0.0349 | -0.0112 | 0.334 | 0.239 | 1.57 | 1.04 | 0.248 (inactive) | 0.215 | 0.176
CC[C@H]1C2=C3C(CC[C@H]4C(OCc5ccc(F)cc5C(F)(F)F)OC[C@](C)([C@@H]34)N(C(=O)OC(C)(C)C)C2)C(COC(C)=O)C1COC(C)=O (stereo not given in full) | -0.187 | -0.25 | 0.0311 | 0.54 | 1.54 | 1 | 1.2 | 1.48 (inactive) | 1.43 | 0.104
CCOC(=O)C1=CC[C@@H](c2ccccc2)N(S(=O)(=O)c2ccc(C)cc2)[C@@H]1C#N | -0.182 | -0.0258 | 0.0056 | 0.388 | 1.25 | 1.11 | 1.05 | -0.823 (inactive) | 0.158 | 0.0505
COc1ccc(C(=O)Nc2ccc(CN3C(=O)[C@]4(O[C@H](CC(=O)N(CCO)Cc5ccccc5)[C@@H]([Si](C)(C)c5ccc(OC)cc5)[C@@H]4C)c4ccccc43)cc2)cc1 | -0.284 | 1.22 | -0.0858 | 0.792 | 0.271 | 0.74 | 1.26 | -0.228 (inactive) | 0.276 | -0.0994
CC(=O)NCCCC[C@@H]1NC(=O)[C@H]2C[C@@H](C(=O)NCCCCCN)[C@@H](c3ccc(O)cc3)N2C1=O | 0.392 | 0.861 | 0.007 | 0.198 | 1 | 0.0529 | 1.2 | -0.248 (inactive) | 0.418 | 0.141
COc1ccc(NN2C(C(O)c3ccccc3)C=CC3C(=O)N(C4CCCCC4)C(=O)C32)cc1 (stereo not given) | 0.0373 | 0.166 | 0.0402 | 0.851 | 1.59 | 1.39 | 1.3 | 1.78 (inactive) | 1.5 | 0.224
COc1cc(Cc2cc3c(c(CCc4ccccc4)n2)[Si](C(C)C)(C(C)C)O[C@H]3c2ccccc2)cc(OC)c1OC | 0.962 | -0.133 | -0.0454 | 0.169 | -0.285 | -0.499 | -0.44 | -0.149 (inactive) | -0.273 | -0.0102
COc1ccc([Si](C)(C)[C@H]2[C@H](CC(=O)N3CCC[C@H]3CO)O[C@@]3(C(=O)N(C)c4ccccc43)[C@@H]2C)cc1 | 0.735 | 0.384 | -0.0375 | -0.0959 | -0.711 | 0.63 | 1.4 | -0.0568 (inactive) | 0.324 | 0.394
C=C[C@@H](CO)NS(=O)(=O)c1ccc(Br)cc1 | 0.265 | -0.066 | -0.22 | -0.426 | -1.14 | -0.361 | -0.14 | -1.84 (inactive) | -0.257 | -0.156
O=C1O[C@H](c2ccccc2)[C@H](c2ccccc2)N2[C@H]1[C@@H](C(=O)N1CCN(c3ncccn3)CC1)[C@]1(C(=O)Nc3ccc(C#CC4(O)CCCCCC4)cc31)[C@H]2c1ccc(O)cc1 | 0.406 | 2.01 | -0.0125 | 1.04 | 0.607 | 1.54 | 1.28 | 0.0132 (inactive) | 0.0718 | -0.0645
CN1C(=O)C2C=CC(C(O)c3ccc(I)cc3)N(N(c3ccccc3)c3ccccc3)C2C1=O (stereo not given) | 0.75 | -0.272 | -0.0507 | -0.454 | 0.333 | 0.495 | -0.0493 | 0.586 (inactive) | 0.428 | -0.176
COc1ccc(NN2C(C(O)c3ccc(F)cc3)C=CC3C(=O)N(C4CCCCC4)C(=O)C32)cc1 (stereo not given) | 0.443 | 0.0876 | 0.133 | 0.686 | 1.59 | 1.52 | 1.22 | 1.78 (inactive) | 0.688 | -0.0618
O=C1OCCC/C=C\[C@H]2OC34C=CCN(Cc5ccccc5)C(=O)[C@H]3N(CCO)C(=O)[C@@H]4C12 (stereo not given in full) | 0.166 | 1.08 | -0.226 | 0.866 | 0.479 | 1.79 | 1.53 | 0.0936 (inactive) | -0.342 | -0.0994
COCCCNC(=O)[C@]1(Cc2ccccc2N=[N+]=[N-])N=C(c2ccc(OCCCO)cc2)O[C@@H]1c1ccccc1 | 0.522 | 1 | 0.286 | 0.232 | 1.4 | 1.73 | 1.27 | -2.74 (inactive) | 1.14 | 0.547
COC(=O)C(CC#Cc1ccc2c(c1)[C@]1(C(=O)N2)[C@H](c2ccccc2OCCO)N2[C@H](c3ccccc3)[C@H](c3ccccc3)OC(=O)[C@H]2[C@@H]1C(=O)N1CCN(c2ncccn2)CC1)C(=O)OC | -0.35 | 0.474 | -0.0937 | 0.431 | 0.852 | 1.31 | 1.13 | -1.46 (inactive) | 0.255 | -0.11
CC(C)[Si]1(C(C)C)OCc2cc(-c3ccc(-c4ccc(Cl)c(Cl)c4)o3)nc(-c3ccc(Oc4ccccc4)cc3)c21 | 0.639 | -1.11 | -0.207 | -0.738 | -1.78 | -0.762 | -0.6 | 1.52 (inactive) | -0.857 | -0.306
